Assay results published in PubChem BioAssay AID2685 (National Center for Advancing Translational Sciences (NCATS), 2010).
The whole screen tested about 320,000 compounds, of which about 2,100 (0.66%) were called active. Another 53% or so got no clear call; they are omitted. Calls follow the shape of the dose curve; as a rule, active = well fitted inhibition curve with a large enough effect in the signal ratio, with a control signal flat (not every such curve was filed as active); inconclusive = small, poorly fitted or top-dose-only effect, or effect the other way, or a change in a side signal; inactive = flat fitted curve, though single readings scatter; the % refers to the signal ratio. The full list was thinned out, with actives kept by preference.

Assay: qHTS Assay for Lipid Storage Modulators in Drosophila S3 Cells;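 as to cell number change: cells counted by Cell Tracker Red CMTPX staining in the red channel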; as to lipid storage change, negative = inhibition: % is scaled to controls: 0 for no effect and ±100 for the full control effect
Details: BODIPY lipid droplet fluorescence, 18-24 h, cells fed with added oleic acid; cell number change: measured here: cell count max response; series mostly up to 46.1 µM; lipid storage change, negative = inhibition: at the top concentration
Summary of the method: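 Drosophila S3 cells got compounds at several concentrations plus oleic acid (400 uM solution). Laser-scanning cytometry with 488 nm excitation read lipid droplets at 500-530 nm and cells at 575-640 nm. Percent activity was relative to 20 uM Triacsin C.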
Potency is read from the fitted curve at half-maximal effect.

Compound	lipid storage change, negative = inhibition	cell number change	outcome	Potency
CCC1(C(=O)OC)NC(c2ccco2)C2C(=O)N(c3ccc(C)cc3)C(=O)C21 (configuration not stated)		-0.0174%		29.1 µM (active)
CC(/C=N/NC(=O)c1nnn(-c2nonc2N)c1CN(C)C)=C\c1ccco1		-0.367%	inactive	
Cc1nc2ccccc2nc(C)c1=NO	8.33% (inactive)	8.5%		
CCn1c(O)c(C(C#N)=C2N=c3ccccc3=N2)c2ccccc21	-0.582% (inactive)	24.7%		
CCOc1ccc(NC(=O)CCC(=O)NNC(=O)c2ccc(Br)o2)cc1		5.86%		6.51 µM (active)
Cc1ccc(NC2=NCCC2)cc1Cl			inactive	
COc1ccc(C(c2c(NC(=O)c3ccco3)sc(C)c2C)N2CCOCC2)cc1 (configuration not stated)			inactive	
COc1ccc(NC(=O)C2CCCCN2N)cc1OC (configuration not stated)	-0.29% (inactive)	-2.19%		
Nc1c(-c2ccc3c(c2)OCCO3)oc2ccccc2c1=O		-8.11%		1.84 µM (active)
CCCS(=O)(=O)c1nc(S(=O)(=O)c2ccc(C)cc2)c(NCCCN(C)C)s1	1.35% (inactive)	6.73%		
COCC(=O)Nc1ccc(S(=O)(=O)Nc2cc(C)nc(C)n2)cc1		-33.4%		32.6 µM (active)
CCCCn1c(=O)[nH]c(=O)c2c1nc(-c1ccc(-c3ccc(F)cc3)o1)n2C	26% (inactive)	10.6%		
O=C(NCc1ccco1)/C(=C/c1cccc(C(F)(F)F)c1)c1nc2ccccc2[nH]1	2.93% (inactive)	-4.5%		
CCc1cc(=O)oc2cc(C)cc(OCC(=O)NCCCn3ccnc3)c12	10.1% (inactive)	8.87%		
Nc1c(C(=O)Nc2ccc(S(=O)(=O)N3CCCC3)cc2)sc2nc3cc4c(cc3cc12)CCC4	-10.7% (inactive)	6.36%		
O=C(c1ccccc1)N1CCC(CC2CC(c3cccc(Br)c3)=NO2)(C(=O)NCC2CCCCC2)CC1 (configuration not stated)	-12% (inactive)	21.3%		
CCc1cc(=O)oc2c(C)c(OCC(=O)N3CC[C@@]4(O)CCCC[C@H]4C3)ccc12	-24.5% (inactive)	2.62%		
COc1ccc(CCNC(=O)CCCN2C(=O)c3ccccc3C2=O)cc1OC	4.9% (inactive)	10.1%		
Cc1ccc(-n2nnnc2SCC(=O)NC2CCCc3ccccc32)c(C)c1 (configuration not stated)	16.2% (inactive)			
Cc1cccc(C(=O)Nc2ccc(N3CCN(S(C)(=O)=O)CC3)cc2)c1	-0.275% (inactive)	1.55%		
Cc1cc(N2CCN(S(=O)(=O)Cc3ccccc3)CC2)n2ncnc2n1			inactive	
O=C(N/N=C/c1ccco1)C12CC3CC(CC(C3)C1)C2	-8.38% (inactive)	-15.4%		
CCC(C)[C@H](NC(=O)NCc1ccccc1Cl)C(=O)OC (some centres not stated)	7% (inactive)	-19%		
CN(C)c1ccc(/C=C/C(=O)c2ccc3c(c2)OCCO3)cc1[N+](=O)[O-]		33.3%	inactive	

Compound	lipid storage change, negative = inhibition	cell number change	outcome	Potency
Cc1csc(NC(=O)CSc2ncnc3ccccc23)n1	25.2% (inactive)	-0.862%		
CCOCCCn1c(SCc2nc3ccccc3s2)nc2ccccc2c1=O		-21.8%		3.66 µM (active)
N#CC(C(=O)O)=C1CCCC1		-10.5%		23.1 µM (active)
Cc1cc(C)n2ncc(C(=O)O)c2n1	16.6% (inactive)	12.3%		
Cn1c(/N=C/c2c[nH]c3ccccc23)nc2ccccc21	3.33% (inactive)	-13.5%		
CN1CCc2c(sc(NC(=O)c3ccc(C(=O)c4ccccc4)cc3)c2C(N)=O)C1	-25.9% (inactive)	0.647%		
CCNc1nc(NCC)n2c(SCC(=O)O)nnc2n1		-12%		29.1 µM (active)
CS(=O)(=O)c1ccc2sc(NC(=O)c3cc4ccccc4o3)nc2c1	-10.4% (inactive)	-15.1%		
c1ccc2c(N3CCCCC3)nnc(N3CCCCC3)c2c1		9%		23.1 µM (active)
NC(=O)/C=C\c1cn(-c2ccccc2)nc1-c1ccc2c(c1)OCCO2	33.5% (inactive)	13.6%		
COc1ccc(S(=O)(=O)N(C)c2ccc(C(=O)N3CCOCC3)cc2)cc1OC			inactive	
Cc1ccc(CNC(=O)[C@H](Cc2ccccc2)NC(=O)c2ccco2)cc1	11.7% (inactive)	9.45%		
Cc1nc(Cl)sc1C(=O)Nc1ccccc1Cl	-5.61% (inactive)	-11.3%		
Cc1nc2n(n1)C(c1ccccc1)C1=C(CC(c3ccco3)CC1=O)N2 (configuration not stated)			inactive	
CCOc1ccc(NC(=S)NC(=O)C2CCCC2)cc1	-6.34% (inactive)			
COc1ccc(S(=O)(=O)N2CCN(CC(=O)c3[nH]c(C)c(C(C)=O)c3C)CC2)cc1OC	8.72% (inactive)	3.31%		
CCCc1cc(=O)oc2cc(C)cc(OC(C)C(=O)NCCCN3CCOCC3)c12 (configuration not stated)		6.42%	inactive	
COC(=O)COc1nsnc1N1CCOCC1		1.29%		5.8 µM (active)
O=C(O)CSc1nnc(-c2ccccc2O)n1Cc1ccccc1		0.192%		25.9 µM (active)
Cn1cc(/C=C/C(=O)N2CCCC(C(=O)c3cccc4ccccc34)C2)cn1 (configuration not stated)	-4.39% (inactive)	8.66%		
CCOC(=O)c1[nH]c(C)c(C(=O)NC2CCCCC2)c1C	2% (inactive)	-4.45%		
Nc1ccccc1-c1ccccc1N		12.1%	inactive	
CC1=CC(C)(C)NC(=S)N1C(C)c1ccccc1 (configuration not stated)	9.59% (inactive)	20.7%		
